Records with an inconclusive call do not appear. A call without a number means that no potency is given here. The source made the active and inactive calls. The call rests on the fitted dose curve; in most records, active means well fitted cell-killing curve with a large enough effect; inconclusive means small, poorly fitted or top-dose-only effect; inactive means flat fitted curve, though single readings scatter.
Potency means the concentration at half of the fitted maximal effect.

The assay in a line: Viability qHTS for inhibitors of the SERCaMP assay screened against the NCATS CANVASS Library (AID 1347400). Further: nearly all actives have a fitted effect of over 70% in size. To be noted: SH-SY5Y SERCaMP cells viability, CellTiter-Glo, 48 h; series mostly up to 92.2 µM. The source says: Natural products and their derivatives continue to be wellsprings of nascent therapeutic potential. However, many laboratories have limited resources for biological evaluation, leaving their previously isolated or synthesized compounds largely or completely untested. To address this issue, the Canvass library of natural products was assembled (https://tripod.nih.gov/canvass), in collaboration with academic and industry researchers, for quantitative high-throughput screening (qHTS) across a diverse set of cell-based and biochemical assays. The pure (>85% purity by liquid chromatography/mass spectrometry [LC/MS]) Canvass library of 346 natural products were submitted by 45 academic laboratories and companies around the world. We collected pure natural products to circumvent deconvolution and structure elucidation due to time and resource limitations. The library was formatted into 1536-well plates and evaluated in 50 qHTS (in an 11-pnt concentration series) bioassays with broad scope of disease-relevant mechanisms. The resulting data set from 50 different assays was then systematically analyzed to identify overall trends and specific natural products with interesting biological activities. Reported herein are the results of each individual qHTS and their corresponding assay protocol. Cytotoxic compounds are expected to interfere with the SERCaMP assay, and these are identified using a CellTiter-Glo viability assay. National Center for Advancing Translational Sciences (NCATS), Rockville, MD National Institute of Health (NIH), Bethesda, Maryland
SERCaMP Viability assay protocol: 1. In a white-solid bottom 1536-well tissue culture plate (Corning 7494), 5 uL of SH-SY5Y-GLuc SERCaMP MJH297 derived cells were dispensed using a Multidrop Combi (Thermo Fisher Scientific) at a final concentration of 1000 cells / well. 2. The assay plates were incubated for 4 hours at 37C, 5% CO2, 95% humidity. 3. […] of compounds (in DMSO; columns 5-48), and positive control Bortezomib (1 mM; 1:2 dilution; 16-points; n = 2; column 2, rows 1-32) were pin transferred into the assay plates using the Kalypsis pin tool (Wako USA) equipped with a 1536-well pin heads. This yields a final concentration range of 0.0001 - 4.6 uM for the Bortezomib and 0.001 - 77 uM for the compounds. 4. The assay plates were incubated for 48 hours at 37C, 5% CO2, 95% humidity. 5. After incubation, 3 uL of CellTiterGlo reagent (Promega) was dispensed into each wells. 6. The plates were centrifuged for 15 seconds at 1000 rpm. 7. Luminescence signal was obtained via the ViewLux plate reader (Perkin Elmer) using the clear emission filter and 1x binning, 2 seconds exposure settings.
For the molecule `C[C@]12CC(O)C3[C@@H](CCC4C[C@@H](O)CC[C@@]43CO)[C@@]1(O)CCC2C1=CC(=O)OC1` (some centres undefined), the Potency entry was “inactive”. Consider `NCCc1ccccc1`, for which the Potency entry was “inactive”. Take `CC=C1CN(C=O)[C@H]2C[C@@H]1[C@@H](C(=O)OC)[C@@]13CCOC21Nc1ccccc13` (some centres undefined): the Potency result was “inactive”. With `O=C(c1ccccc1O)c1[nH]c(Cl)c(Cl)c1-n1c(C(=O)c2ccccc2O)cc(Cl)c1Cl`, the Potency was 19.1 µM (active). As to `CN(C)Cc1c[nH]c2ccccc12`, the Potency result was “inactive”. On to `CC(=O)N[C@H]1CCN2CCC[C@H]12`, for which the Potency entry was “inactive”.

Regarding `CCN1C[C@]2(C)CC[C@H](O)[C@]34C1C(C[C@H]23)[C@@]12CC[C@H](CC14)[C@](O)(COC(=O)c1ccc(OC)c(OC)c1)[C@H]2O` (some centres undefined), the Potency entry was “inactive”. Take `CO[C@@H](/C=C/CC/C=C/C(=O)O)[C@@H](O)[C@H](C)/C=C(\C)[C@@H](O)[C@H](C)C(=O)CCCC1CC(=O)NC(=O)C1`: the Potency result was “inactive”.

Take `CO[C@@H](/C=C/CC/C=C/C(=O)O)[C@@H](O)[C@H](C)[C@@H](O)/C(C)=C/[C@H](C)C(=O)CCCC1CC(=O)NC(=O)C1`: the Potency entry is “inactive”. For `CNCCc1ccc(O)cc1` the value was “inactive”; for `C/C=C1/CN2CC[C@]34C(=Nc5ccccc53)[C@@H]2C[C@@H]1[C@H]4C(=O)OC`, “inactive”; for `c1ccc2c3c([nH]c2c1)CNCC3`, “inactive”. Under `CCC[C@H]1CC[C@H]2[C@H](C)CCC[C@H]2N1` stands “inactive”; under `COc1ccc2c(c1)[nH]c1c(C)nccc12`, 27.8 µM (active). For `CN1C(=O)[C@]23CC4C(C)(C)[C@@]5(C[C@@]41CN2CC[C@@]3(C)O)C(=O)Nc1c5ccc2c1OC=CC(C)(C)O2` (some centres undefined) the value was “inactive”. Take `CC[N@@+]1([O-])C[C@]2(C)CC[C@@H](O)[C@@]34C5C[C@H]6CC[C@@]5(C(C[C@H]23)C41)[C@H](O)[C@@]6(O)CO` (some centres undefined): the Potency entry is “inactive”. For `CC1=CC2CC[C@@H]3[C@@H](C)C[C@H](C)[C@@H](C1)N23` (some centres undefined) the value was “inactive”. Regarding `CC[C@@H]1CN2CC[C@@]3(O)C(=Nc4cccc(OC)c43)[C@@H]2C[C@@H]1/C(=C\OC)C(=O)OC`, the Potency result is “inactive”. For `COc1ccc(C23Oc4cc(OC)cc(OC)c4[C@](O)([C@H](c4ccccc4)C2C(=O)NCCCCNC(=O)c2ccccc2)[C@@H]3O)cc1` (some centres undefined) the value was “inactive”. On to `CO[C@H](c1ccccc1)[C@H]1NC(=O)C(C)NC(=O)C(C[C@@H](C)CO)N(C)C(=O)[C@@H](C(O)c2cn(C(C)(C)C3CO3)c3ccccc23)NC(=O)C(C(C)C=C(C)C)NC(=O)C(CC(C)C)N(C)C(=O)C(C(C)C)NC1=O` (some centres undefined), for which the Potency result is “inactive”. Under `CCCC[C@@H]1CC[C@H]2CCCC(CCC)N12` (some centres undefined) stands “inactive”; under `CCCCC[C@@H]1OC(=O)[C@@H](C)N(C)C(=O)[C@H](CCCCC)OC(=O)C(C)N(C)C(=O)[C@H](CCCCC)OC(=O)[C@@H](C)N(C)C(=O)[C@H](CCCCC)OC(=O)C(C)N(C)C1=O` (some centres undefined), 38.1 µM (active). For `CC1=CC(=O)C2=C(C)C[C@H](O)[C@@H]3[C@H](OC(=O)[C@@H]3C)[C@@H]12` the value was “inactive”; for `C[C@@H]1CC[C@@H](c2ccoc2)N2C[C@@]3(CC[C@@H]12)CS[C@@]1(CC[C@H]2[C@H](C)CC[C@@H](c4ccoc4)N2[C@@H]1O)C3`, 13.5 µM (active). As to `COC(=O)C1=C2Nc3ccccc3[C@@]23CCN2CC(C(C)=O)C1C[C@H]23` (some centres undefined), the Potency entry was “inactive”. For `CNCCc1c[nH]c2ccccc12` the value was “inactive”; for `CCN1C[C@]2(C)CC[C@@H](O)[C@]34C1[C@H](C[C@H]23)C12CCC(CC14)[C@](O)(CO)[C@H]2O` (some centres undefined), “inactive”. For the molecule `CCC(=O)CCCCC[C@@H]1NC(=O)[C@H]2CCCCN2C(=O)[C@H]([C@@H](C)CC)NC(=O)[C@H](Cc2cn(OC)c3ccccc23)NC1=O`, the Potency was 3.81 µM (active).

As to `CNCCc1ccccc1`, the Potency entry is “inactive”.

Source of the values: PubChem BioAssay (NCATS).
